Source: PubChem BioAssay (NCI)
About 79,000 compounds went through this panel and 15% of them were active in at least one assay; those are over-represented in the sample as a whole. The source made the active and inactive calls. Cut-off read from the data, not from the text of the source: active = growth inhibition above about 70%; inactive = the rest.

Experiments:
[1] = NCI Yeast Anticancer Drug Screen. Data for the rad50 strain (AID 155);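 note: 0% = growth of vehicle-only cultures of the same strain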; details: S. cerevisiae rad50 strain growth inhibition; at 50.0 µM; active compounds read high
Procedure, shortened: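 A DNA repair-deficient yeast mutant serves as the test organism; compound-induced growth inhibition is calculated against vehicle-treated cells.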

[2] = NCI Yeast Anticancer Drug Screen. Data for the mec2-1 strain (AID 157); details: S. cerevisiae mec2-1 strain, at 50.0 µM, active compounds read high
Procedure, shortened: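 Growth inhibition is read against vehicle-treated controls after compound exposure of the mec2-1 yeast strain, which is defective in DNA damage repair or cell cycle control.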

[3] = NCI Yeast Anticancer Drug Screen. Data for the sgs1 mgt1 strain (AID 161);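 note: 0% = growth of cultures given vehicle only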; details: S. cerevisiae sgs1 mgt1 strain, at 50.0 µM, active compounds read high
Procedure, shortened: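 Growth of a repair-deficient yeast mutant was monitored after compound treatment and expressed as inhibition relative to vehicle-treated cultures.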

[4] = NCI Yeast Anticancer Drug Screen. Data for the cln2 rad14 strain (AID 165);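 note: 0% = growth equal to vehicle treated cultures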; details: S. cerevisiae cln2 rad14 strain, at 50.0 µM, active compounds read high
Procedure, shortened: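 Growth inhibition, relative to vehicle-treated controls, is the read-out. The test organism is a yeast strain with defined genetic alterations, cln2 rad14.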

[5] = NCI Yeast Anticancer Drug Screen. Data for the bub3 strain (AID 167); details: S. cerevisiae bub3 mutant strain, at 50.0 µM, active compounds read high
Procedure, shortened: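 Inhibition values come from growth of compound-treated mutant yeast normalised to vehicle-treated controls.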

[6] = NCI Yeast Anticancer Drug Screen. Data for the mlh1 rad18 strain (AID 175); details: S. cerevisiae mlh1 rad18 strain growth inhibition; at 50.0 µM; active compounds read high
Procedure, shortened: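 Cells of a genetically altered yeast strain, deficient in DNA damage repair, were treated with compound. Their growth was then compared with that of vehicle-treated cultures to give inhibition.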

Measured: growth inhibition

CCOC(=O)CC1CCC(CCCCC2CCC(CC(=O)OCC)CC2)CC1 (stereo unspecified)
inactive: [2] 44.5% | [4] 57.4% | [5] 22.2% | [6] 45.2%
active: [1] 76% | [3] 80%

Cc1cc(=O)[nH]c(/N=C(\N)Nc2ccc(Br)c(C(F)(F)F)c2)n1
inactive: [1] 10.1% | [2] 2.85% | [3] -3.8% | [4] 6.55% | [5] -1.5% | [6] 2.9%

O=C(CCCCl)c1ccc(O)cc1
inactive: [1] -29.4% | [2] -36% | [3] 2.75% | [4] 11.8% | [5] -17.6% | [6] 0.1%

COc1ccc2cc1Oc1ccc(cc1)C[C@@H]1c3cc(c(OC)cc3CCN1C)Oc1c(OC)c(OC)cc3c1[C@@H](C2)N(C)CC3
inactive: [1] 33% | [2] -20.8% | [3] 18.6% | [4] -2.7% | [5] 21.9% | [6] 31.2%

CC(C)C(O)C(C)N (stereo unspecified)
inactive: [1] 1.4% | [2] -5.9% | [3] 0.7% | [4] 4.9% | [5] 3.2% | [6] 3.5%

CCOC(=O)Cn1c(=O)[nH]c(=O)c2[nH]cnc21
inactive: [1] 9.85% | [2] -5.35% | [3] -1.3% | [4] 9.35% | [5] 13.3% | [6] 23.8%

CC1=Nc2ccccc2C1(C)C
inactive: [1] 8.25% | [2] 8.8% | [3] 15% | [4] 21.2% | [5] 4.55% | [6] 9.3%

CC(O)/C=C/c1ccccc1O (stereo unspecified)
inactive: [1] 2.05% | [2] 2.85% | [3] -13.9% | [4] -41.5% | [5] -5.65% | [6] -13.6%

COc1ccc2c(c1OC)C(=O)OC2(O)C1=NCCc2cc3c(cc21)OCO3 (stereo unspecified)
inactive: [1] 19% | [2] -7.25% | [3] 8.1% | [4] 21.3% | [5] 4.05% | [6] 13.2%

CCO/C=C1/N=C(Cc2ccccc2)OC1=O
inactive: [1] 18.4% | [2] -2.05% | [3] 7.65% | [4] 23.4% | [5] 3.65% | [6] 13%

CN(C)CCCC[N+](C)(C)Cc1ccc(C[N+](C)(C)CCCC[N+](C)(C)Cc2ccc(CCl)cc2)cc1
inactive: [1] -9.7% | [2] -15% | [3] -7.2% | [4] -0.95% | [5] -1.9% | [6] -3.55%

C=C(CN(C)C)c1ccccn1
inactive: [1] -11.9% | [2] -5.45% | [3] -2.3% | [4] -16.8% | [5] -13.3% | [6] -17.6%

COC(=O)C1(CC(=O)c2ccncc2)NC(=S)NC(=O)C1C#N (stereo unspecified)
inactive: [1] 2% | [2] -11.8% | [3] -19.1% | [4] -22.4% | [5] -22.8% | [6] -5.75%

Cn1cnc2cc([N+](=O)[O-])ccc21
inactive: [1] -9.6% | [2] -7.95% | [3] -32.2% | [4] -24.6% | [5] -9.6% | [6] 8.8%

O/N=C(/CN1CCOCC1)c1ccccc1
inactive: [1] -7.25% | [2] 7.9% | [3] -0.25% | [4] -20.9% | [5] 8.4% | [6] 0%

CN(CC(=O)O)c1ncc2c(n1)-c1ccccc1OC2c1ccccc1 (stereo unspecified)
inactive: [1] 21.9% | [2] 19.6% | [3] 44.5% | [4] 47% | [5] 28.9% | [6] 67.8%

O=C(NC12OC3CC(CC(C3)O1)O2)NC12OC3CC(CC(C3)O1)O2
inactive: [1] 3.6% | [2] 0.35% | [3] 14.2% | [4] -3.85% | [5] -30.3% | [6] 2.2%

CC(C)CC(C)Cc1ccncc1 (stereo unspecified)
inactive: [1] 0.4% | [2] 1.65% | [3] 24.8% | [4] 11.8% | [5] -1.65% | [6] -5%

O=C(N/C(=C\c1ccccc1)C1Nc2ccccc2C(=O)O1)c1ccccc1 (stereo unspecified)
inactive: [1] -6.8% | [2] 2.95% | [3] -19.6% | [4] -17.2% | [5] -8.95% | [6] -24.7%

CC(=O)Oc1ccc[nH]c1=O
inactive: [1] 5.25% | [2] -22.1% | [3] 0.9% | [4] 24.6% | [5] 14.3% | [6] 2.4%

O=C(CCl)OCCN(CCOC(=O)CCl)Cc1coc2ccccc2c1=O
inactive: [1] -4.35% | [2] -16.2% | [3] -4.85% | [4] -23.4% | [5] -1.1% | [6] -5.65%
